Screens from PubChem BioAssay.
The list is not random: actives were taken first. Their share in the collection is about 5.9%.
rTrxR1 inhibitor: inhibitors of rat thioredoxin reductase 1 | O89049 | recombinant rTrxR1, NADPH fluorescence consumption, selenite substrate | AID 588453 | Potency, µM (series often up to 114 µM), inactives show top-dose activity change, negative = inhibition, hits mostly inhibitors | 390,000 compounds, 1% hits; further: potency means the concentration at half of the fitted maximal effect; nearly all actives have a fitted effect of over 65% in size
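Rat TrxR1 (90 nM in the dispensed reagent) was pre-reduced with 400 uM NADPH for 5 min at room temperature, then incubated with compound for 15 min. After 400 uM selenite was added, NADPH fluorescence (Ex 340/Em 450 nm) was followed for 8 min.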
VP16 counter: Gal4-VP16 reporter inhibition counter-screen | Drosophila S2 Gal4-VP16 UAS-luciferase, luminescence, 20 h | AID 2546 | Potency, µM (series often up to 53.6 µM), inactives show at the top dose activity, negative = inhibition, usual class: inhibitors | 310,000 compounds, 3.5% hits;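 further: Gal4-VP16 expression switched on by copper sulfate through the metallothionein promoter; potency means the concentration at half of the fitted maximal effect; nearly all actives have a fitted effect of over 50% in size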
GALK inh: blocks human galactokinase activity | P51570 | Purified GALK, Kinase-Glo residual ATP luminescence | Potency, µM (series often up to 57.5 µM), for inactives: top-dose activity change, negative = inhibition, hits mostly inhibitors | 270,000 compounds, 0.007% hits | AID 1868; further: potency means the concentration at half of the fitted maximal effect
Target sequence (P51570 whole entry, looked up): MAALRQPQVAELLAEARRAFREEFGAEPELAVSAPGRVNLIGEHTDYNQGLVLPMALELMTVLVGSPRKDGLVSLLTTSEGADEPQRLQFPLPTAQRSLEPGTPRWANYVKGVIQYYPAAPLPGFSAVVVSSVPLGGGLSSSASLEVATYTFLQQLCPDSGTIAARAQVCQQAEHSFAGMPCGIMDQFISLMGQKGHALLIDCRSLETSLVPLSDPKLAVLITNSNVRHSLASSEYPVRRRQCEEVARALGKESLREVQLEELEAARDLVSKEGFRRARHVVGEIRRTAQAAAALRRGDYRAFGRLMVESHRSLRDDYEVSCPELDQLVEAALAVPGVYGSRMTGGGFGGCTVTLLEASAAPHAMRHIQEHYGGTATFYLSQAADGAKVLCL
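Luminescence from leftover ATP (Ultra-Glo luciferase/luciferin) served as read-out after a 1 h room-temperature reaction of 5 nM GALK with 35 uM ATP and 100 uM galactose.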
TrxR1 substrate: substrates of rat thioredoxin reductase 1; O89049; purified TrxR1 substrate turnover, NADPH consumption readout; Potency, µM (highest dose often 114 µM), without a hit: at the highest dose activity change, negative = substrate turnover; 390,000 compounds, 0.01% hits; further: potency means the concentration at half of the fitted maximal effect; nearly all actives have a fitted effect of over 50% in size
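Rat TrxR1, dispensed at 90 nM, was prereduced with 400 uM NADPH (final) for 5 min at ~22 deg C, then incubated with compound 15 min before 400 uM selenite. A first-read NADPH fluorescence drop versus no-compound background flagged substrates.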
FBPA coupling cs: inhibits coupling enzyme system, counter-screen for aldolase hits | coupling enzyme system counterscreen, AmpLite Red fluorescence | activity change, negative = inhibition, % at 58.2 µM, hits read low | 290,000 compounds, 0.67% hits | AID 2472; in the data active means activity change below about -30%
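Final compound at 57.5 uM, incubated 10 min at RT with coupling enzyme reagent (glyceraldehyde-3-phosphate), then 20 min with substrate and AmpLite Red detection. Fluorescence read at 525/598 nm; tests interference with the coupling assay, not aldolase inhibition.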
RORg inh: ROR gamma (mouse) transcription inhibition | P51450 | Drosophila S2 Gal4-RORgamma UAS-luciferase reporter, 20 h | Potency, µM (doses to about 53.6 µM), inactives show top-dose activity change, negative = inhibition, hits mostly inhibitors | 310,000 compounds, 5.4% hits | AID 2551; further: potency means the concentration at half of the fitted maximal effect; nearly all actives have a fitted effect of over 60% in size
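Compounds are pin-transferred onto Drosophila Schneider cells expressing a copper-inducible Gal4–ROR gamma transactivation domain fusion. After 1 hr, copper sulfate is added to 700 uM final; luciferase is read 20 hr later.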
An asterisk follows results filed as active; ? = inconclusive; nt = no result shown; [ ] = dose if it differs, or a comment. Unless noted, the call rests on the fitted dose curve; in most records, active means well fitted curve in the direction sought with a large enough effect; inconclusive means small, poorly fitted or top-dose-only effect, or another doubt; inactive means no such curve, though single readings can be large; an effect the other way counts as inactive or inconclusive. On the % scale 0 is the no-effect control and ±100 the full control effect.

SMILES	rTrxR1 inhibitor	VP16 counter	GALK inh	TrxR1 substrate	FBPA coupling cs	RORg inh
CSc1nc2ccccc2n1CC(=O)Nc1c(C)n(C)n(-c2ccccc2)c1=O	-13.3%	1.9%	-0.8%	-2.4%	1.0	1.7%
COc1ccc(C(=O)NC(=S)N2CCOCC2)cc1Br	6.0%	1.12µM*	-1.8%	7.5%	-1.0	1.26µM*
O=C1CC(SCc2nc3ccccc3[nH]2)C(=O)N1c1cccc(F)c1 (stereo unspecified)	?	14.1µM*	-0.9%	1.4%	1.4	10µM*
Cc1cccc(NC(=S)N/N=C/c2cccn2Cc2ccc(F)cc2)c1	23.0%[57.1 µM]	2.24µM*	-0.1%	-4.4%[57.1 µM]	-1.4	0.199µM*
C#CCOCCOCCOCCNc1nc(N2CCN(C(=O)Cn3cc(CC(C)O)nn3)CC2)nc(N2CCN(C(=O)[C@H]([C@@H](C)O)n3cc(CCCCN)nn3)CC2)n1 (stereo partly specified)	12.3%[57.1 µM]	nt	nt	6.4%[57.1 µM]	nt	nt
C=CCn1c(O)c(N=NC(=S)Nc2ccc(OC)c(Cl)c2)c2ccccc21	-13.4%	3.98µM*	nt	-13.2%	-4.6	2.82µM*
CN(C)NC(=S)Nc1cccc(C(F)(F)F)c1	9.4%[57.1 µM]	5.62µM*	-0.5%	7.3%[57.1 µM]	8.4	1µM*
Cc1ccc(-c2nc(CN3CCN(C(=O)C4CCCO4)CC3)cs2)cc1 (stereo unspecified)	?	-23.0%	-7.0%	-0.2%	nt	?
CC(C)CN1CCN(Cc2cccn2-c2ccccn2)CC1CCO (stereo unspecified)	19.6%	6.5%	-1.3%	6.1%	-0.8	7.6%
CN1/C(=C/C(=O)c2nc(S(C)(=O)=O)ncc2Cl)C(C)(C)c2ccccc21	50.1µM*	5.62µM*	-3.6%	-9.1%	2.3	3.16µM*
Cc1ccc(O)c(N=Cc2cc(Cc3ccccc3)cc([N+](=O)[O-])c2O)c1	-67.0%	-17.3%[10 µM]	-0.3%	4.0%[57.1 µM]	-10.9	12.6µM*
CCCCCC(=O)Nc1cccc(C2=NOC3(C2)C[C@H](C(N)=O)N(C(=O)CC)C3)c1 (stereo partly specified)	-7.5%[57.1 µM]	2.9%	0.4%	1.1%[57.1 µM]	0.1	2.0%
CC(C)CCNC(=O)c1onc(CSc2ccccn2)c1C(=O)NCCC(C)C	1.8%	nt	nt	-16.5%	nt	nt
Cc1cc(=O)n(C)c2ccc(S(=O)(=O)N3CCOCC3)cc12	16.8%	-2.2%	4.4%	0.8%	-3.1	-9.7%
NC(=O)C(C(=O)/C=C/c1ccc(Cl)cc1)=C1SCCS1	-2.5%	8.1%	4.5%	-3.8%	2.8	25.9%
COCCNC(=S)N/N=C(\C)c1ccc(Cl)c(Cl)c1	19.1%	4.47µM*	2.9%	-1.9%	-0.1	2.82µM*
Cc1ccc(C)c(C(=O)Cn2ncc(Cl)c(Cl)c2=O)c1	?	?	-1.5%	1.4%	-1.8	?
CCCCOc1ccc(-c2n[nH]c(=S)n2Cc2ccccc2)cc1	8.5%[57.1 µM]	?	3.6%	6.1%	-1.7	1.58µM*
CCCC[C@]12Cc3ccccc3C(O1)c1c(cc(-c3ccccc3)oc1=O)O2	nt	?	nt	nt	-31.5*	-115.1%[10 µM]
COc1ccc(NCc2cc3cc(OC)ccc3[nH]c2=O)cc1	-27.7%	-11.5%	0.3%	31.2%	-20.0	34.3%
COc1cc(C(=O)NNC(=O)c2ccco2)cc(OC)c1OC	13.8%	0.1%	-0.9%	3.6%	-0.5	14.4%
CCOc1ccc(C(=O)NC(=S)Nc2ccc(N3CCC(C)CC3)cc2)cc1[N+](=O)[O-]	11.9%[57.1 µM]	?	0.4%	10.5%[57.1 µM]	0.5	0.398µM*
CC(C)(C)c1ccc(/C=N/NC(=O)C2CCCC2)cc1	22.5%	23.7%	-3.0%	-5.5%	nt	43.7%
O=C1/C(=C/c2ccccc2Cl)SC(=S)N1CCCC(=O)N(CCO)c1ccccc1	19.6%	?	-3.9%	2.7%	-0.1	2.24µM*
CCOC(=O)C1CCN(S(=O)(=O)c2cccc(-c3cn4cccnc4n3)c2)CC1	-25.8%	?	3.2%	534.8%	5.0	42.6%
CN(C)c1cccc(-c2nnc(SCCCC#N)o2)c1	2.5%	?	0.0%	-1.9%	-6.0	11.2µM*
Cc1cc(N/N=C/c2ccccc2)nc(NCc2ccccc2)n1	-5.0%	?	nt	-1.7%	-0.1	3.9%
